This is a sample that favours compounds with a hit; in the whole collection about 4.8% have one here.
PfHsp90 set2 = growth inhibition of PfHsp90-expressing yeast, primary screen, antimalarial PfHsp90 inhibitor project, S. cerevisiae, BacTiter-Glo luminescence, single point, set 2. BacTiter-Glo ATP, 48 h; yeast lacking PDR1 and PDR3 efflux regulators. AID 504621, 2011. inhibition, % at 9.4 µM. 0.32% of 310,000 active;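 active = every replicate shows inhibition above about 80%, whatever the replicate mean, limit read from the data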;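 note: 0% = DMSO neutral controls and 100% = 20 µM radicicol positive controls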
TIM10 inh = growth inhibitors of isogenic TIM10 control yeast, primary screen, counter-screen for tim10-1 yeast inhibitor project, luminescence, uHTS; S. cerevisiae TIM10 strain growth, BacTiter-Glo luminescence, 24 h; inhibition, % at 10 µM; 1.4% of 330,000 active;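 active = inhibition of 40% or more at the single tested concentration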;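 note: wild-type TIM10 isogenic control strain grown at permissive 25 °C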
NALP1 yeast inh = NALP1 inflammasome inhibitors in reconstituted yeast, colorimetric, S. cerevisiae, triplicate retest; S. cerevisiae NALP1/ASC/caspase-1 growth, X-gal OD620, 72 h; inhibition, % at 10 µM; AID 2071, 2009; 0.61% of 280,000 active; in the data active = inhibition mostly above about 24%, no sharp cut-off; inactive = mostly below about 32%
tim10-1 inh = growth inhibitors of tim10-1 mutant yeast, primary screen, luminescence, uHTS; S. cerevisiae tim10-1 ts strain growth, BacTiter-Glo, 24 h; inhibition, % at 20 µM; 2.2% of 330,000 active; AID 463190, 2010;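 active = inhibition of at least 40%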;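 note: mutant grown at 25 °C; 0% = DMSO wells with yeast and 100% = wells holding no yeast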
tim23-1 inh = growth inhibitors of tim23-1 mutant yeast, primary screen, luminescence, uHTS. S. cerevisiae tim23-1 growth, BacTiter-Glo luminescence, 24 h. inhibition, % at 20 µM. 1.3% of 330,000 active. AID 463212, 2010;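 active = growth inhibition of the mutant yeast at or above 50%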;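 note: temperature-sensitive mutant grown at 25 °C; plate controls were DMSO-treated mutant yeast for no effect and medium wells lacking yeast for full effect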
SKKanGAS inh = S. pyogenes SKKanGAS growth inhibitors in kanamycin, primary screen, streptokinase expression inhibitor project, SKKanGAS strain, BacTiter-Glo luminescence; 6 h; inhibition, % at 7.5 µM; 1.3% of 300,000 active;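 active = mean replicate score, as percent of positive control median, at least 50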;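 note: strain carries kanamycin resistance gene driven by streptokinase promoter and grows in 40 µg/ml kanamycin; loss of luminescence reflects streptokinase promoter inhibition or plain growth inhibition; 0% = median of DMSO wells and 100% = positive control at its reference dose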
tim10-1 confirm = growth inhibitors of tim10-1 mutant yeast, confirmation, single concentration, luminescence, S. cerevisiae | shares compounds with tim10-1 inh | S. cerevisiae tim10-1 ts strain growth, BacTiter-Glo, 24 h | inhibition, % at 20 µM | 56% of 7,400 active | AID 463213, 2010;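 active = inhibition of yeast growth at or above a set limit in either of two repeat tests at 20 µM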;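 note: tim10-1 mutant grown at permissive 25 °C to find synthetic lethal compounds; 0% = DMSO yeast wells and 100% = medium wells without yeast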
tim10 confirm = growth inhibitors of wild-type TIM10 yeast, confirmation, counter-screen for tim10-1 synthetic lethality project, single concentration, luminescence, S. cerevisiae; shares compounds with TIM10 inh; S. cerevisiae tim10 strain growth, BacTiter-Glo luminescence, 24 h; inhibition, % at 10 µM; 63% of 4,600 active; AID 463215, 2010;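 active = inhibition of yeast growth at or above a set limit in either of two replicates at 10 µM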;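 note: this counterscreen used the strain with wild-type TIM10; 0% = yeast with DMSO and 100% = medium wells lacking yeast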
tim23-1 conf = tim23-1 mutant yeast growth inhibitors, confirmation, luminescence, single concentration. shares compounds with tim23-1 inh. S. cerevisiae tim23-1 growth, BacTiter-Glo luminescence, 24 h. inhibition, % at 20 µM. 83% of 4,400 active;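 active = inhibition above about 39% in either of two replicate wells at 20 µM, limit read from the data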;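 note: temperature-sensitive tim23-1 mutant grown at 25 °C; 0% = DMSO wells with yeast and 100% = medium wells without yeast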
* hit, by the source's call.

CCN(C(=O)c1ccco1)c1nnc(-c2cccnc2)s1 was read as PfHsp90 set2 18, TIM10 inh 15, NALP1 yeast inh 15, tim10-1 inh -19, tim23-1 inh 6 and SKKanGAS inh 0.
`CCN(CC)c1nc(C(N)=O)cc(-c2ccccc2)n1` gave PfHsp90 set2 -7, TIM10 inh 48*, NALP1 yeast inh 24, tim10-1 inh 63*, tim23-1 inh 67*, SKKanGAS inh -5, tim10-1 confirm 61*, tim10 confirm 15 and tim23-1 conf 74*.
Screening Nc1nc(CN2CCN(Cc3ccccc3)CC2)nc(N2CCCc3ccccc32)n1 returned TIM10 inh 12, NALP1 yeast inh 0, tim10-1 inh 21, tim23-1 inh -13 and SKKanGAS inh 6.
Screening Cc1ccc(C=Nc2ccccc2C#N)s1 returned PfHsp90 set2 0, TIM10 inh -5, NALP1 yeast inh 31, tim10-1 inh -6, tim23-1 inh 5 and SKKanGAS inh -10.
Screening CCN1/C(=C/C=C/C=C/c2sc3ccccc3[n+]2CC)Sc2ccccc21 returned TIM10 inh 81*, NALP1 yeast inh 133*, tim10-1 inh 80*, tim23-1 inh 89*, SKKanGAS inh 104*, tim10-1 confirm 79*, tim10 confirm 8 and tim23-1 conf 86*.
O=Nc1ccc(NOC(=O)c2ccccc2)cc1 was read as PfHsp90 set2 2, TIM10 inh 46*, NALP1 yeast inh 22, tim10-1 inh 44*, tim23-1 inh 59*, SKKanGAS inh -11, tim10-1 confirm 54*, tim10 confirm 53* and tim23-1 conf 70*.
`O=C(CSc1ccccc1C(=O)N1CCN(c2ccccc2)CC1)N1CCCC1` gave PfHsp90 set2 7, TIM10 inh -15, tim10-1 inh -14 and tim23-1 inh 5.
COc1ccccc1N(CC(O)CN1CCCC1)S(=O)(=O)c1ccccc1 (stereo not given) was read as PfHsp90 set2 -99, TIM10 inh -9, NALP1 yeast inh 2, tim10-1 inh 8, tim23-1 inh 11 and SKKanGAS inh 1.
CSc1nc2ccc(NS(=O)(=O)c3ccc(Cl)s3)cc2s1 was read as PfHsp90 set2 -57, TIM10 inh 47*, NALP1 yeast inh 18, tim10-1 inh 44*, tim23-1 inh 58*, SKKanGAS inh 10, tim10-1 confirm 32*, tim10 confirm 44* and tim23-1 conf 78*.
Screening CCCC(=O)c1ccc(N2CCOCC2)c(F)c1 returned PfHsp90 set2 -9, TIM10 inh -8, NALP1 yeast inh 12, tim10-1 inh -8, tim23-1 inh 14 and SKKanGAS inh -4.
O=C(OCc1nnc(-c2ccccc2)o1)c1ccc([N+](=O)[O-])s1 was read as PfHsp90 set2 13, TIM10 inh 79*, tim10-1 inh 57*, tim23-1 inh 56*, tim10-1 confirm 68*, tim10 confirm 86* and tim23-1 conf 73*.
Oc1cc2c(cc1C(c1ccc(Cl)c(Cl)c1)N1CCCC1)OCO2 (stereo not given) was read as PfHsp90 set2 10, TIM10 inh 33, NALP1 yeast inh 17, tim10-1 inh 50*, tim23-1 inh 63*, SKKanGAS inh -3, tim10-1 confirm 39* and tim23-1 conf 45*.
For CCCCCCCCCC[N+](C)(C)CC/C=C1/c2ccccc2Sc2ccc(Cl)cc21 the results were PfHsp90 set2 106*, TIM10 inh 83*, NALP1 yeast inh 23, tim10-1 inh 98*, tim23-1 inh 92*, SKKanGAS inh 95*, tim10-1 confirm 97*, tim10 confirm 86* and tim23-1 conf 94*.
`O=C(NNc1cc(Cl)ccc1Cl)c1cccs1` gave PfHsp90 set2 -22, TIM10 inh -7, NALP1 yeast inh 20, tim10-1 inh 8, tim23-1 inh 14 and SKKanGAS inh 5.
For Clc1cccc(/C(Cc2nc3ccccc3[nH]2)=N\Nc2ccccc2)c1 the results were PfHsp90 set2 8, TIM10 inh 65*, NALP1 yeast inh 14, tim10-1 inh 46*, tim23-1 inh 59*, SKKanGAS inh 93*, tim10-1 confirm 30, tim10 confirm 5 and tim23-1 conf 22.
Screening Cc1ccc(CNC(=O)c2ccc([N+](=O)[O-])o2)cc1 returned PfHsp90 set2 8, TIM10 inh 67*, NALP1 yeast inh -3, tim10-1 inh 62*, tim23-1 inh 64*, SKKanGAS inh 56*, tim10-1 confirm 57*, tim10 confirm 40* and tim23-1 conf 54*.
O=S(=O)(c1cccc2cnccc12)N1CCNCC1 was read as PfHsp90 set2 32, TIM10 inh 2, tim10-1 inh 11 and tim23-1 inh 0.
Cc1cc(C)cc(OC(=O)CS(=O)c2ccc(C(F)(F)F)cc2[N+](=O)[O-])c1 (stereo not given) was read as PfHsp90 set2 -46, TIM10 inh 31, NALP1 yeast inh 12, tim10-1 inh 51*, tim23-1 inh 66*, SKKanGAS inh 11, tim10-1 confirm 28* and tim23-1 conf 68*.
`COc1ccc(C(=O)On2c(-c3ccc(Br)cc3)nc3ccccc3c2=O)cc1` gave PfHsp90 set2 2, TIM10 inh 74*, NALP1 yeast inh 35, tim10-1 inh 57*, tim23-1 inh 61*, SKKanGAS inh 19, tim10-1 confirm 52*, tim10 confirm 74* and tim23-1 conf 79*.
Screening O=C1C=C(O)c2c(O)cc(O)c(O)c2C1=O returned PfHsp90 set2 14, TIM10 inh -18, tim10-1 inh 8, tim23-1 inh 22 and SKKanGAS inh 22.
CC(C)NC(=O)Nc1cccc2c1O[C@H](CN(C)C(=O)NC(C)C)[C@@H](C)CN([C@H](C)CO)C2=O was read as PfHsp90 set2 14, TIM10 inh 2, tim10-1 inh -14 and tim23-1 inh 2.

Source: PubChem
